# Assay outcomes deposited in PubChem by National Center for Advancing Translational Sciences (NCATS).
# Pf Dd2 growth: blocks in vitro growth of P. falciparum Dd2; P. falciparum Dd2 growth, SYBR Green, 72 h; Potency, µM (highest dose often 28.9 µM), actives largely listed as inhibitors; 120,000 tested, 4.3% active; AID 1347417; active = well fitted inhibition curve with a large enough effect; note: nearly all actives have a fitted effect of over 65% in size
#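 Infected erythrocytes (Dd2, 0.3% parasitemia, 2.5% hematocrit final) are added to compound in RPMI-1640/Albumax II medium, grown 72 h at 37C in low oxygen, then lysed with saponin/Triton-X containing SYBR Green and read by fluorescence.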
# A number is an active result; . = inactive; [ ] = another dose, or the depositor's remark. The full list was thinned out, with hits kept by preference.
SMILES,Pf Dd2 growth
CCCOc1ccccc1CCCNC(=O)[C@H]1CCC[C@@H](O)C1,.
O=C(NC1CCCCCC1)c1ccc2c(c1)sc1nc(-c3ccccc3)cn12,10µM
COc1ccc([S+](=O)([O-])c2nnn3c2nc(NCc2ccncc2)c2ccccc23)cc1,.
CSc1ccc(CNC(=O)C2CCN(C(=O)c3ncn4c3COC(c3ccccc3)C4)CC2)cc1 (stereo not given),.
CC1=C[C@@H](CC#N)[C@H](C(C)C)C[C@H]1CC(=O)N1CCC(C)CC1,.
CCc1ccc(C(=O)NC2CCN(c3cnn(CCOC)c(=O)c3)CC2)cc1,.
CCOc1ccc(NC(=O)c2c(NCc3cccnc3)sc3c2CCCC3)cc1,13µM
CCN(CC)CCOC(=O)c1ccc(Nc2c3c(nc4ccccc24)CCC3)cc1,7.1µM
CN1CCN(c2ncc3c(n2)CCN(Cc2ccc(Br)s2)C3)CC1,.
CC1=C[C@@H](CNC(=O)c2cccnc2)[C@H](C(C)C)C[C@H]1Cc1nc2ccc(F)cc2[nH]1,.
CCC1=C(C(=O)OC)C(c2cccc(OC)c2OC)N2C(CC(=O)NC3CC3)=CSC2=N1 (stereo not given),.
Cn1cnnc1CC1CCCN(C(=O)c2ccco2)C1 (stereo not given),.
Cc1cccc2nc(C(=O)N3CCn4nc(Cc5ccccc5)cc4C3)cn12,.
CN1C(=O)CO[C@H]2CN(c3ccc(C#N)cn3)C[C@H]21,.
COc1ccc(CN2Cc3[nH]cnc3C[C@H]2C(=O)NCc2ccco2)cc1,.
CC[C@H]1CN(C(=O)Nc2ccccc2)CC[C@H]1CC(=O)N(C)CC#N,.
CN1CCCCC12Cc1ccccc1CN(C(=O)c1ccccc1)C2 (stereo not given),8.9µM
Cc1cc2oc(=O)c(CC(=O)O)c(C)c2c2occ(-c3ccccc3)c12,.
O=C1N(c2ccccc2)c2ccccc2C12CCN([S+](=O)([O-])c1ccccc1)C2 (stereo not given),7.94µM
CN(C)c1ccc(CN2CCc3nc(N4CCN(c5ccccn5)CC4)ncc3C2)cc1,13µM
O=c1cc(N2CCOCC2)oc2c(-c3ccncc3)nccc12,.
O=C1CO[C@H]2CN(Cc3ccccn3)C[C@H]2N1,.
CCc1ccc(C(=O)CC2(O)C(=O)N(Cc3ccc(C)cc3)c3ccccc32)cc1 (stereo not given),.
Cc1cnc(-c2ccncc2)n1C1CCCN(C(=O)C2(c3ccccc3)CC2)C1 (stereo not given),.
COc1cc(NS(=O)(=O)c2cc(Br)cc3c2N(C(=O)C2CC2)CC3)cc(OC)c1,.
SMILES,Pf Dd2 growth
CCc1cc2c(-c3ccccc3)cc(=O)oc2c2c1OCN(Cc1ccc(F)cc1)C2,3.5µM
O=C(NCc1ccccn1)c1nc(-c2cccnc2)c2ccccn12,.
CC(C)(C)c1nc(C(=O)N2CCN(c3ncccn3)CC2)n2ccncc12,5.01µM
COc1cccc(-c2ccc3c(N)c(C(=O)Nc4cc(F)ccc4F)sc3n2)c1,.[5.79 µM]
COc1cc(NC(=O)O[C@@H]2CC[C@]3(C)C(CC[C@@H](O)[C@H]3CC(=O)N3CCCCC3)[C@]2(C)CO)cc(OC)c1OC (stereo not given in full),5µM
COCCCNC(=O)N1CCCCC1c1nc(CCOc2cccc(C)c2)no1 (stereo not given),.
Cn1ncc(N2CCC(NC(=O)CC3CCCC3)CC2)cc1=O,.
Cc1ccc(NC(=O)NCCc2ncc(C)n2C2CCC2)cc1C,.
Cc1nccn1CCCNC(=O)c1ccc2nc(C3CC3)oc2c1,.
COC(=O)[C@@H]1Cc2c([nH]c3ccccc23)[C@H]2C[C@@H](NCc3cccs3)C[C@@H](c3ccccc3F)N21,.
COc1cccc(NC(=O)C2CCN(S(=O)(=O)c3ccc4[nH]c5c(c4c3)CCCCC5)CC2)c1,.
COc1ccc(Nc2ccc3c(n2)CN(Cc2nc4ccccc4s2)C(=O)CO3)cn1,.
CN1C[C@H](NC(=O)NC2(c3ccccc3)CCOCC2)CCC[C@@H](C(=O)N(C)Cc2cccnc2)CC1=O,.
CCNC(=O)N1C[C@@H](Oc2cccnc2)C[C@H]1C(=O)N1CCCC1,.
c1ccc(OCc2cc(CC3(NCc4ccc5c(c4)OCO5)COC3)no2)cc1,.
O=C(CCc1cc2ccccc2[nH]c1=O)NCc1ccco1,.
CN(Cc1ccccc1)C(=O)C1CCN(c2ncncn2)CC1,.
O=C(NC1CCCN(c2cc(-c3ccccc3)[nH]n2)C1)c1c[nH]c2ccccc12 (stereo not given),.
CC(c1nc(-c2ccc(Cl)cc2)nn1CC(=O)O)N1CCCC1=O (stereo not given),.
CN(C)c1ccc(C(=O)Nc2ccc(-c3nc4ccccc4o3)cc2)cc1,.
COc1cc(=O)n2c(c1C(=O)Nc1ccc(C)cc1F)CCCC2,.
CCC(C)c1ccc(OCC(=O)Nc2ccc(-c3nc4ncccc4o3)cc2)cc1 (stereo not given),10µM
COc1ccc(Cl)cc1NC(=O)CCC1CCCN(C(=O)c2ccoc2C)C1 (stereo not given),3.98µM
O=C1c2cc(N3CCOCC3)nc(-c3ccc(F)cc3)c2CN1Cc1ccccc1,.
O=c1c2sc3ccccc3c2n(Cc2cccc(C(F)(F)F)c2)c(=O)n1Cc1ccccc1,.
SMILES,Pf Dd2 growth
O=C(NC1CCCCC1)N1CCC(c2nnc3n2CCNC3)CC1,.
O=C(c1noc(-c2ccc(F)cc2)n1)N1CCN(c2ccc(Cl)cc2)CC1,.
CCc1nc2c(c(-c3ccc(O)cc3)n1)CCN(C(=O)c1ccc(F)cc1)CC2,.
O=C(NCc1ccc(F)cc1)C1CCc2nnc(C3CCN(C(=O)c4ccc(Cl)cc4Cl)CC3)n21 (stereo not given),.
COCCCNC(=O)CSc1nc2cc(OC)c(OC)cc2c2nc(-c3ccccc3)nn12,.
CCCC1c2nccn2CCCN1C(=O)c1conc1C (stereo not given),.
COc1ccc(CCN(Cc2ccccc2F)CC2(O)CCCNC2)cc1 (stereo not given),13µM
Cc1ccc(NC(=O)C(C)Sc2nc(=O)cc(N)n2-c2ccccc2)cc1 (stereo not given),.
O=C(Nc1ccc(C2(C(=O)O)CCC2)cc1)C1CC1,.
Cc1ccc(-c2nnc(Nc3cccc(Cl)c3)c3ccccc23)cc1S(=O)(=O)NCC1CCCO1 (stereo not given),10µM
CCc1noc(-c2cn(C3CCN(C(=O)c4ccc(Cl)s4)C3)nn2)n1 (stereo not given),.
O=C(NCc1ccc2c(c1)OCO2)c1ccc2c(c1)N(C(=O)c1ccc(F)cc1)CC2,.
OCCCc1nc2n(n1)C(c1cccc(Cl)c1)C=C(c1ccccc1)N2 (stereo not given),.
CCC(C)NC(=O)Cn1nc(C)c2sc(-c3ccccc3)nc2c1=O (stereo not given),.
O=c1n(-c2cccc(Cl)c2)nc2n1CCN([S+](=O)([O-])c1ccccc1)C2,.
CN(C)C[C@@H]1CN(c2ccncn2)C[C@H]1NC(=O)c1cc(Cl)ccc1F,.
COc1ccc(-c2ccc3ncc(Nc4ccccc4C)n3n2)cn1,5.6µM
CCc1ccc(OCC2c3cc(OC)c(OC)cc3CCN2C(=O)Cc2ccc(OC)c(OC)c2)cc1 (stereo not given),8.9µM
COCCCNC(=O)C1CCN(c2nn3cc(-c4ccc(F)cc4)nc3s2)CC1,.
CC(=O)Nc1ccc(CNC[C@H]2COCc3nc4cc(C)ccc4n32)cc1,.
